The values below come from PubChem BioAssay (EPA / NIEHS).

Molecules are shown by their SMILES. Activity calls are given as the source filed them. The calls were made as follows: active = hit-call score of the fitted dose curve at least 0.9, where 1 is the maximum; inactive = score below 0.9.

For orientation: AC50 means the concentration giving half of the maximal activity seen.

Common to all, as to conditions: mRNA level, 48 h; actives raise or lower the signal
Read-out in one assay: CYP2E1 (gene 1571)
Description: LTEA_HepaRG_CYP2E1: Life Technologies and Expression Analysis (LTEA) Assay for CYP2E1 using HepaRG (AID 2283485). In outline:
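Readout is qRT-PCR of CYP2E1 mRNA, normalized to three housekeeping genes and fitted bidirectionally against 0.5% DMSO. HepaRG cells were dosed 48 h at eight concentrations, highest 100 uM with half-log dilutions.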

Read-out in the next assay: CYP4A11 (gene 1579)
Description: LTEA_HepaRG_CYP4A11: Life Technologies and Expression Analysis (LTEA) Assay for CYP4A11 using HepaRG (AID 2283486). An outline of the steps:
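Human hepatic HepaRG cultures receive duplicate 48 h exposures across a concentration-response series topping at 100 uM. Expression changes in CYP4A11 are measured by qRT-PCR relative to DMSO controls.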

Read-out in assay [1]: Cytochrome P450 3A4 (Homo sapiens) (UniProt P08684)
Description: LTEA_HepaRG_CYP3A4: Life Technologies and Expression Analysis (LTEA) Assay for CYP3A4 using HepaRG (AID 2283487). An outline of the steps: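 HepaRG, 48 h exposure, 8-pt CRC from 100 uM (half-log), 0.5% DMSO, duplicates; serum-free induction medium. Readout: CYP3A4 mRNA, qRT-PCR, ACTB/GAPDH/POLR2A normalization. Bidirectional fit vs DMSO.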

Read-out in assay [2]: DNA damage-inducible transcript 3 (DDIT3), DDIT3 (gene 1649)
Description: LTEA_HepaRG_DDIT3: Life Technologies and Expression Analysis (LTEA) Assay for DNA damage-inducible transcript 3 (DDIT3) using HepaRG (AID 2283488). An outline of the steps:
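Cells are human HepaRG liver cells treated for 48 h with eight half-log concentrations up to 100 uM in 0.5% DMSO. Transcript levels come from qRT-PCR normalized to three housekeeping genes, with activity fitted in both directions relative to vehicle.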

Read-out in assay [3]: Pro-epidermal growth factor (Homo sapiens) (UniProt P01133)
The assay is described as follows: LTEA_HepaRG_EGF: Life Technologies and Expression Analysis (LTEA) Assay for Epidermal growth factor (EGF) using HepaRG (AID 2283489). An outline of the steps:
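Concentration-response mRNA assay: HepaRG cells dosed 48 h (max 100 uM, 0.5% DMSO), EGF measured by qRT-PCR and normalized to ACTB/GAPDH/POLR2A.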

Read-out in assay [4]: Early growth response protein 1 (EGR1) transcription factor, EGR1 (gene 1958)
Description: LTEA_HepaRG_EGR1: Life Technologies and Expression Analysis (LTEA) Assay for Early growth response protein 1 (EGR1) transcription factor using HepaRG (AID 2283490). In outline: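 EGR1 expression change in human HepaRG after 48 h chemical exposure, assessed by housekeeping-normalized qRT-PCR; concentration-response up to 100 uM, fitted in both directions against DMSO controls.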

Read-out in assay [5]: Ezrin (EZR), EZR (gene 7430)
The assay is described as follows: LTEA_HepaRG_EZR: Life Technologies and Expression Analysis (LTEA) Assay for Ezrin (EZR) using HepaRG (AID 2283491). In outline:
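Read-out is EZR transcript level by qRT-PCR, normalized to three housekeeping genes and fitted bidirectionally against the DMSO control. Human HepaRG cells received test chemicals for 48 h at eight half-log concentrations up to 100 uM in 0.5% DMSO.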

Read-out in the next assay: CYP3A5 (gene 1577)
The assay is described as follows: LTEA_HepaRG_CYP3A5: Life Technologies and Expression Analysis (LTEA) Assay for CYP3A5 using HepaRG (AID 2283493). In outline:
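Human HepaRG hepatic cells receive 48 h chemical treatment at eight concentrations (half-log steps from 100 uM) in 0.5% DMSO. Expression of CYP3A5 is quantified by Fluidigm qRT-PCR and normalized to three reference genes.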

Read-out in assay [6]: Fatty Acid-Binding Protein 1 (FABP1), FABP1 (gene 2168)
The assay is described as follows: LTEA_HepaRG_FABP1: Life Technologies and Expression Analysis (LTEA) Assay for Fatty Acid-Binding Protein 1 (FABP1) using HepaRG (AID 2283494). An outline of the steps: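 Values reflect bidirectional concentration-response fitting of FABP1 mRNA change against 0.5% DMSO controls. Human HepaRG cultures received eight half-log doses (top 100 uM) for 48 h; expression quantified by TaqMan qRT-PCR with housekeeping-gene normalization.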

Read-out in assay [7]: Cytochrome P450 4A22 (Homo sapiens) (UniProt Q5TCH4)
Description: LTEA_HepaRG_CYP4A22: Life Technologies and Expression Analysis (LTEA) Assay for Cytochrome P450 4A22 (CYP4A22) using HepaRG (AID 2283495). An outline of the steps:
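Concentration-response (8 points, max 100 uM, 0.5% DMSO) in human HepaRG liver cells after 48 h exposure. CYP4A22 mRNA by TaqMan qRT-PCR with housekeeping-gene normalization.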

Read-out in assay [8]: Glutamate-cysteine ligase catalytic (GCLC), GCLC (gene 2729)
Description: LTEA_HepaRG_GCLC: Life Technologies and Expression Analysis (LTEA) Assay for Glutamate-cysteine ligase catalytic (GCLC) using HepaRG (AID 2283498). In outline: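 Oxidative-stress marker GCLC is measured as mRNA change in human HepaRG liver cells after 48 h chemical treatment in 0.5% DMSO, eight concentrations from 100 uM. Activity is fitted bidirectionally against vehicle.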

Read-out in assay [9]: growth arrest and DNA damage 45 (GADD45G), GADD45G (gene 10912)
The assay is described as follows: LTEA_HepaRG_GADD45G: Life Technologies and Expression Analysis (LTEA) Assay for growth arrest and DNA damage 45 (GADD45G) using HepaRG (AID 2283499). In outline:
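Concentration-response in HepaRG: 48 h dosing, 0.5% DMSO, highest level 100 uM. GADD45G expression by qRT-PCR, normalised to endogenous controls; bidirectional fit to DMSO.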

Read-out in assay [10]: Glutathione S-transferase M3 (GSTM3), GSTM3 (gene 2947)
The assay is described as follows: LTEA_HepaRG_GSTM3: Life Technologies and Expression Analysis (LTEA) Assay for Glutathione S-transferase M3 (GSTM3) using HepaRG (AID 2283501). An outline of the steps:
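Expression of GSTM3 is determined by qRT-PCR in human liver HepaRG cells treated 48 h with an 8-point half-log range from 100 uM in 0.5% DMSO.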

Read-out in assay [11]: Hypoxia-inducible factor 1-alpha (Homo sapiens) (UniProt Q16665)
The assay is described as follows: LTEA_HepaRG_HIF1A: Life Technologies and Expression Analysis (LTEA) Assay for Hypoxia-inducible factor 1 (HIF1A) Trancription factor using HepaRG (AID 2283503). In outline:
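HIF1A transcript level read by qRT-PCR (ACTB, GAPDH, POLR2A normalization) after 48 h chemical exposure of HepaRG cultures. Eight half-log concentrations, top 100 uM, 0.5% DMSO vehicle, duplicates; bidirectional curve fit against DMSO baseline.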

Read-out in assay [12]: Cytochrome P450 7A1 (Homo sapiens) (UniProt P22680)
The assay is described as follows: LTEA_HepaRG_CYP7A1: Life Technologies and Expression Analysis (LTEA) Assay for Cytochrome P450 7A1 (CYP7A1) using HepaRG (AID 2283496). In outline: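 HepaRG, 48 h exposure, 8-pt half-log series from 100 uM, 0.5% DMSO vehicle, duplicates. Readout: TaqMan qRT-PCR mRNA vs three housekeeping genes; bidirectional curve fit against DMSO baseline.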

Read-out in assay [13]: Heat shock 70 kDa protein 1 (HSPA1A), gene 3303
The assay is described as follows: LTEA_HepaRG_HSPA1A: Life Technologies and Expression Analysis (LTEA) Assay for Heat shock 70 kDa protein 1 (HSPA1A) using HepaRG (AID 2283502). An outline of the steps:
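Cells were plated and cultured for 48 h, then switched to serum-free induction medium. Chemicals were added at eight half-log concentrations up to 100 uM for 48 h. RNA was then isolated and HSPA1A measured by qRT-PCR with bidirectional curve fitting against DMSO.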

Read-out in assay [14]: Cytochrome P450 3A7 (Homo sapiens) (UniProt P24462)
Description: LTEA_HepaRG_CYP3A7: Life Technologies and Expression Analysis (LTEA) Assay for CYP3A7 using HepaRG (AID 2283492). In outline: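 qRT-PCR of CYP3A7 in HepaRG lysates after 48 h treatment; concentration-response (8 points, max 100 uM) analysed bidirectionally relative to 0.5% DMSO controls.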

Read-out in assay [15]: Glutathione S-Transferase (GSTA2), GSTA2 (gene 2939)
Description: LTEA_HepaRG_GSTA2: Life Technologies and Expression Analysis (LTEA) Assay for Glutathione S-Transferase (GSTA2) using HepaRG (AID 2283497). An outline of the steps:
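Oxidative-stress marker GSTA2 is quantified by TaqMan qRT-PCR in HepaRG cultures treated 48 h across an eight-point range to 100 uM. Expression is normalized to endogenous controls and compared with 0.5% DMSO vehicle.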

Read-out in assay [16]: 3-Hydroxy-3-Methylglutaryl-CoA Synthase 2 (HMGCS2), HMGCS2 (gene 3158)
Description: LTEA_HepaRG_HMGCS2: Life Technologies and Expression Analysis (LTEA) Assay for 3-Hydroxy-3-Methylglutaryl-CoA Synthase 2 (HMGCS2) using HepaRG (AID 2283504). An outline of the steps:
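This steatosis marker was read as HMGCS2 mRNA change in HepaRG cells treated 48 h with up to 100 uM chemical. Normalisation used housekeeping genes; activity in either direction was fitted relative to 0.5% DMSO vehicle.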

Read-out in assay [17]: Glutamate-cysteine ligase regulatory (GCLM), GCLM (gene 2730)
Description: LTEA_HepaRG_GCLM: Life Technologies and Expression Analysis (LTEA) Assay for Glutamate-cysteine ligase regulatory (GCLM) using HepaRG (AID 2283500). An outline of the steps:
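Endpoint is GCLM transcript level by qRT-PCR, normalized to three housekeeping genes, after 48 h chemical exposure of human HepaRG cells (0.5% DMSO vehicle, top 100 uM, half-log dilutions). Fitting was bidirectional relative to DMSO.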

Chain of Cytochrome P450 3A4 (Homo sapiens) (P08684 whole entry, looked up): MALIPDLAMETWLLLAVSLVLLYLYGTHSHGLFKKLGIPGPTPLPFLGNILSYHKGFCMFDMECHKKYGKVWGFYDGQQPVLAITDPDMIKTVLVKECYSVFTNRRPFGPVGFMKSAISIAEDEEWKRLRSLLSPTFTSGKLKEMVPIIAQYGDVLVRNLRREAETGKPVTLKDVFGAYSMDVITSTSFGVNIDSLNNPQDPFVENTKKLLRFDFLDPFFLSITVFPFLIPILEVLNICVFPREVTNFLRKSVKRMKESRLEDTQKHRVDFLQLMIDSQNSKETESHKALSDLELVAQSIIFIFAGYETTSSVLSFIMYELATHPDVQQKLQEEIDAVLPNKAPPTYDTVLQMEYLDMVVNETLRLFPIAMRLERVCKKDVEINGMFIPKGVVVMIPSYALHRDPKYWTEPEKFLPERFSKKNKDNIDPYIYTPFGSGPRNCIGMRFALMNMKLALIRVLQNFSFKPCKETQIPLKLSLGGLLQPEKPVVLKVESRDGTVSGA
Chain of Hypoxia-inducible factor 1-alpha (Homo sapiens) (Q16665 whole entry, looked up): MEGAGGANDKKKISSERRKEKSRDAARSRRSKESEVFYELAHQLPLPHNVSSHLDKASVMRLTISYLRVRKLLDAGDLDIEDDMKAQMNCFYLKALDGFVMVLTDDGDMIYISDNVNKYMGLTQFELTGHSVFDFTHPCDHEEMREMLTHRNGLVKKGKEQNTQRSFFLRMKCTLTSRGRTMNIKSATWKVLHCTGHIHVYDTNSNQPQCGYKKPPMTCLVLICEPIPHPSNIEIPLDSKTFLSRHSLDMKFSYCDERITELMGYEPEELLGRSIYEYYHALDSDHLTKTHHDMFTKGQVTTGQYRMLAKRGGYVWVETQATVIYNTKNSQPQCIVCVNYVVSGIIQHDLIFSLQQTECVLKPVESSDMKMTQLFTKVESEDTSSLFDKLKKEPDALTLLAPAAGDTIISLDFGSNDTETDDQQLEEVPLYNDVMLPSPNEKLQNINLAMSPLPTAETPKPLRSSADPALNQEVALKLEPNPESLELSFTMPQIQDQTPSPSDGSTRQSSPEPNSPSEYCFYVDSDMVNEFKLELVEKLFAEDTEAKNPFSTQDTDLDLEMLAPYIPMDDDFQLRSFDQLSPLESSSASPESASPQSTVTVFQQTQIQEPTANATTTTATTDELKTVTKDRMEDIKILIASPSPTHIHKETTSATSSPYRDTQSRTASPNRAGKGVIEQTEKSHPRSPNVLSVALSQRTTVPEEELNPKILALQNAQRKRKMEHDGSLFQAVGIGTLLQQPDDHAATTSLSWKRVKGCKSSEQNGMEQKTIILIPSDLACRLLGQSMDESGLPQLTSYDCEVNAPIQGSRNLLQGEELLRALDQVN
Chain of Cytochrome P450 3A7 (Homo sapiens) (P24462 whole entry, looked up): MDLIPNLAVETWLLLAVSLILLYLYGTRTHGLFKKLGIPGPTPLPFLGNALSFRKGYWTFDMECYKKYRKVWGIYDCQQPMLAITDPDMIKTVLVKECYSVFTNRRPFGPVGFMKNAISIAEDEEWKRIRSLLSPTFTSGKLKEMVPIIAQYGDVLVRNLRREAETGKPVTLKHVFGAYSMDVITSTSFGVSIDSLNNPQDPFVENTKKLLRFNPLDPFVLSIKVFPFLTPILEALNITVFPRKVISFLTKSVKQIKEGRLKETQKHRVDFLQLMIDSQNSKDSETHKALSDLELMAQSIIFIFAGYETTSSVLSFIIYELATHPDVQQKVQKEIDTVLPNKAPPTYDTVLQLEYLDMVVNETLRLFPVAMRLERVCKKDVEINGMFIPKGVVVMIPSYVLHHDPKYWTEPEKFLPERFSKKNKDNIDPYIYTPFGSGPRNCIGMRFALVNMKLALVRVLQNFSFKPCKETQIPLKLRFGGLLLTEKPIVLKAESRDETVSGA

As for `CC(C)Oc1cc(-n2nc(C(C)(C)C)oc2=O)c(Cl)cc1Cl`, the concentration at half-maximal activity (AC50) was 30.8 µM (active) with CYP2E1 (gene 1571); 45.6 µM (active) with CYP4A11 (gene 1579); 1.04 µM (active) in [1]; 77.7 µM (active) in assay [2]; 19.4 µM (active) in assay [6]; 50 µM (active) in assay [7]. Also, the concentration at half-maximal activity (AC50) in [8] was 86.2 µM (active); in [9] it was 77.8 µM (active). In addition, the result (in [3]; in assay [4]; in assay [5]; in the assay with CYP3A5 (gene 1577); in assay [10]; in assay [11]) was inactive.
For `CS/C(C)=N/OC(=O)N(C)SN(C)C(=O)O/N=C(\C)SC`, the AC50 (in the assay with CYP2E1 (gene 1571); in assay [12]) was 9.92 µM (active) throughout. Besides, the call (with CYP4A11 (gene 1579); in [1]; in assay [3]; in [4]; in assay [5]; with CYP3A5 (gene 1577)) was inactive. In addition, the outcome in assay [6], in assay [7], in [8], in assay [9], in [10] and in assay [13] was inactive. Further, the result in assay [11] was inactive.
With `CON(C)C(=O)Nc1ccc(Cl)c(Cl)c1`, the AC50 in the assay with CYP2E1 (gene 1571) is 77.6 µM (active); with CYP4A11 (gene 1579), 86.6 µM (active); in [1], 78.6 µM (active); in assay [6] it was 37.6 µM (active); in assay [7] it was 84.4 µM (active); in [15], 50 µM (active). The AC50 in assay [8] is 80 µM (active); in assay [16], 63.4 µM (active). Also, the call (in assay [3]; in assay [4]; in assay [5]; in assay [14]; with CYP3A5 (gene 1577); in [9]) was inactive. In addition, the molecule was called inactive in assay [10] and in assay [11].
In the case of `COP(N)(=O)SC` (centres undefined), the result (in the assay with CYP2E1 (gene 1571); with CYP4A11 (gene 1579); in assay [1]; in [3]; in assay [4]; in assay [5]) was inactive. The call (in [14]; with CYP3A5 (gene 1577); in assay [6]; in [7]; in [8]; in assay [9]) was inactive. The call in assay [10] and in [11] was inactive.
On to `CCCCOC(=O)c1ccccc1C(=O)OCCCC`, for which the call (with CYP2E1 (gene 1571); with CYP4A11 (gene 1579); in assay [1]; in assay [2]; in assay [3]; in [4]) was inactive. Further, the outcome (in assay [5]; in the assay with CYP3A5 (gene 1577); in [6]; in [7]; in assay [8]; in assay [9]) was inactive. Besides, the outcome in assay [10], in assay [13] and in assay [11] was inactive.
`CCOP(=S)(OCC)SCn1c(=O)oc2cc(Cl)ccc21`: the molecule was called inactive (with CYP2E1 (gene 1571); with CYP4A11 (gene 1579); in assay [1]; in assay [3]; in [4]; in assay [5]). For the same molecule, the molecule was called inactive (with CYP3A5 (gene 1577); in assay [6]; in [7]; in assay [15]; in [8]; in assay [9]). Also, the molecule was called inactive in assay [17], in assay [10] and in [11].
